# Inconclusive results are not listed. Calls of active or inactive are those of the source. Unless noted, the call rests on the fitted dose curve; in most records, active means well fitted curve in the direction sought with a large enough effect; inconclusive means small, poorly fitted or top-dose-only effect, or another doubt; inactive means no such curve, though single readings can be large; an effect the other way counts as inactive or inconclusive.
# Columns and labels:
# [1] = Quantitative High-Throughput drug screen in 47 multiple myeloma cell lines against the NCATS MIPE library collection: OPM2_DSMZ cell viability assay (AID 1919872); further: nearly all actives have a fitted effect of over 30% in size; further: potency means the concentration at half of the fitted maximal effect
# How it was run: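 Viability readout: CellTiter-Glo luminescence following 5 min room-temperature incubation with reagent. Prior exposure: 48 h, 37C, humidified 5% CO2, 500 cells per well.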
# [2] = qHTS drug screen for cell cycle checkpoint inhibitors in PARPi-resistant BRCA-mutant ovarian cancer cell lines. (AID 1963452; calls by dose curve); conditions: PEO1/OlaR viability, CellTiter-Glo luminescence, 96 h, stronger effect = lower value
# How it was run: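 PEO1, PEO4 and PEO1/OlaR ovarian cancer cells, 600 per well, exposed 96 h at 37C to a dilution series. Viability read by CellTiter-Glo luminescence, normalized to DMSO and empty wells; activity summarized as Z-AUC.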
# [3] = qHTS for identification of novel therapeutic agents for treatment of microphthalmiaassociated transcription factor (MiT) renal cell carcinoma (RCC) (AID 1963991; calls by dose curve; further: potency means the concentration at half of the fitted maximal effect); conditions: CellTiter-Glo, 48 h; for z-score: stronger effect = lower value
# How it was run: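 Viability of three TFE3-fusion renal carcinoma lines measured by CellTiter-Glo after 48 h treatment with each of 1912 compounds at 11 concentrations. Responses scaled between DMSO (100%) and empty wells (0%) before curve fitting.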
# [4] = Quantitative High-Throughput drug screen in 47 multiple myeloma cell lines against the NCATS MIPE library collection: KMS11_JCRBsus cell viability assay (AID 1919873); further: nearly all actives have a fitted effect of over 50% in size; further: potency means the concentration at half of the fitted maximal effect
# How it was run: (§1)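 Plated at 500 cells per well, myeloma lines received MIPE 4.0 compounds by pin tool. Following 48 h culture at 37 °C, CellTiter-Glo luminescence gave viability relative to DMSO and media-only controls.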
# [5] = Quantitative High-Throughput drug screen in 47 multiple myeloma cell lines against the NCATS MIPE library collection: KMS28BM_JCRB cell viability assay (AID 1919874); further: nearly all actives have a fitted effect of over 35% in size; further: potency means the concentration at half of the fitted maximal effect
# How it was run: as §1
# [6] = qHTS profiling for inhibitors of Plasmodium falciparum proliferation (AID 504749);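 further: 0% = DMSO vehicle and full inhibition = artemisinin control; nearly all actives have a fitted effect of over 60% in size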; conditions: P. falciparum in erythrocytes, SYBR Green DNA, 72 h, at 28.7 µM (top of the series)
# How it was run: (§2)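 Three-day growth assay of blood-stage parasites in erythrocytes (0.3% parasitemia, 2.5% hematocrit) at 37 C, 5% CO2, quantified by SYBR Green DNA staining after overnight detergent lysis.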
# [7] = system: 3D7; experiment: as above; conditions: P. falciparum in erythrocytes, SYBR Green DNA, 72 h; series mostly up to 28.7 µM
# How it was run: as §2
# [8] = target: Cytochrome P450 3A4 (Homo sapiens) (UniProt P08684); experiment: qHTS for inhibitors of CYP3A4 against the NCATS DSHEA and TCM libraries (AID 1919971);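 further: on the % scale 0 is the no-effect control and ±100 the full control effect; inhibition lowers luminescence from luciferin made by CYP3A4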
# How it was run: (§3)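 Luminescent P450-Glo readout. Enzyme plus pro-luciferin substrate in manufacturer buffer (typically 100 mM KPO4); 15 min RT preincubation; 1x NADPH regenerating system, 30-45 min RT in the dark; detection reagent 30 min.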
# [9] = target: Cytochrome P450 2C9 (Homo sapiens) (UniProt P11712); experiment: qHTS for inhibitors of CYP2C9 against the NCATS DSHEA and TCM libraries (AID 1919973);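 further: luminogenic pro-luciferin CYP2C9 substrate turned into luciferin with NADPH regeneration; on the % scale 0 is the no-effect control and ±100 the full control effect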
# How it was run: as §3
# [10] = KB-3-1 P-gp reporter qHTS against the NCATS DSHEA and TCM libraries (AID 1919975); further: 0% is about no effect
# How it was run: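 Parental KB-3-1 cells, 500 cells/well, in DMEM with 10% FBS, exposed 72 h at 37 C to compounds in concentration-response. Viability read by CellTiter-Glo luminescence after 30 min at room temperature.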
# [11] = qHTS Counterscreen for compound interference against the NCATS DSHEA and TCM libraries (AID 1919978); conditions: firefly luciferase detection reagent interference, luminescence;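 further: compounds preincubated with 1 µM D-luciferin or buffer before detection reagent; % of control where 0% means no effect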
# How it was run: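 Firefly luciferase detection reagent was added after compounds (19.5 nM–39.8 uM final) had been incubated 15 min at room temperature with 1 uM D-luciferin or with 100 mM phosphate buffer alone. Luminescence was read after 30 min at room temperature.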
# [12] = Dual reporter qHTS for agonist of Pregnane X Receptor (hPXR) against the NCATS DSHEA and TCM libraries: Fluorescence readout (AID 1920058); further: potency means the concentration at half of the fitted maximal effect
# How it was run: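 hPXR-Luc HepG2 cells (2000/well) in phenol red-free medium with charcoal-stripped FBS attached for 5 h, then were exposed to compounds for about 24 h at 37 °C. Viability was read by CellTiter-Fluor fluorescence (Ex/Em 405/540 nm) after 1 h.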
# [13] = target: Nuclear receptor subfamily 1 group I member 2 (Homo sapiens) (UniProt O75469); experiment: Dual reporter qHTS for agonist of Pregnane X Receptor (hPXR) against the NCATS DSHEA and TCM libraries: Luminescence readout (AID 1920059); further: 0% is about no effect
# How it was run: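 Luminescent PXR reporter read (ONE-Glo) after a CellTiter-Fluor viability read, following 24 h, 37C treatment of HepG2 cells stably carrying hPXR-Luc.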
# [14] = target: Nuclear receptor subfamily 1 group I member 2 (Homo sapiens) (UniProt O75469); experiment: Dual reporter qHTS for antagonist of Pregnane X Receptor (hPXR) against the NCATS DSHEA and TCM libraries: Luminescence Readout (AID 1920060); further: 0% is about no effect
# How it was run: (§4)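 Rifampicin-stimulated (2 uM final) hPXR-luciferase HepG2 cells were treated for 24 h with DSNP/TCM substances. Viability came from CellTiter-Fluor fluorescence, reporter activity from ONE-Glo luminescence.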
# [15] = Dual reporter qHTS for antagonist of Pregnane X Receptor (hPXR) against the NCATS DSHEA and TCM libraries: Fluorescence Readout (AID 1920061); further: 0% is about no effect
# How it was run: as §4
# [16] = measured here: PEO1 parental Z-AUC
# [17] = TFE3-RCC UOK109 viability, measured here: UOK109 Z-AUC
# [18] = TFE3-RCC viability, measured here: UOK124 Z-AUC
# [19] = TFE3-RCC viability, measured here: UOK145 Z-AUC
# Sequence of Nuclear receptor subfamily 1 group I member 2 (Homo sapiens) (O75469 whole entry, looked up): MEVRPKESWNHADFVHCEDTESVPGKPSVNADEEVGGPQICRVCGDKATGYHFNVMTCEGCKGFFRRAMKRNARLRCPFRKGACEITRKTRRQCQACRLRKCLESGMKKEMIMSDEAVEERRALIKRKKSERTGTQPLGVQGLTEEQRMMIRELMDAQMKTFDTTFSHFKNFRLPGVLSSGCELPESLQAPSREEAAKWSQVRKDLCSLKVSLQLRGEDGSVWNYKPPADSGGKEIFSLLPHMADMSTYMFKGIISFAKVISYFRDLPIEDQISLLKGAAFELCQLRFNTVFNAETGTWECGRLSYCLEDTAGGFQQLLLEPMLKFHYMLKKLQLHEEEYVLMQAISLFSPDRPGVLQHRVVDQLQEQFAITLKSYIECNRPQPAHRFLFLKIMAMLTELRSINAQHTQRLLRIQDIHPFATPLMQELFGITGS
# Sequence of Cytochrome P450 2C9 (Homo sapiens) (P11712 whole entry, looked up): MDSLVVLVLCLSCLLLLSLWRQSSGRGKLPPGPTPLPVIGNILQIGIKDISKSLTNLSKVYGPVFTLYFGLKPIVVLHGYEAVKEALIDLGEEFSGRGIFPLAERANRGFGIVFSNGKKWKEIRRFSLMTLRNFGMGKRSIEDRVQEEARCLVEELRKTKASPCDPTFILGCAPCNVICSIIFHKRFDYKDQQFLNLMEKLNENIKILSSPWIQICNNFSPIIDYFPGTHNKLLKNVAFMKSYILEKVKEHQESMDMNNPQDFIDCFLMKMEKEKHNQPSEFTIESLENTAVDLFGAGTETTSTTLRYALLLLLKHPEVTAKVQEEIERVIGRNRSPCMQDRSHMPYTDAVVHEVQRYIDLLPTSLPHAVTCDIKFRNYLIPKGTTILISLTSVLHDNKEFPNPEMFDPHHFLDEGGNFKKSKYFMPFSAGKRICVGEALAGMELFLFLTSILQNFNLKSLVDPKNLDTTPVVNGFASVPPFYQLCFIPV
# Sequence of Cytochrome P450 3A4 (Homo sapiens) (P08684 whole entry, looked up): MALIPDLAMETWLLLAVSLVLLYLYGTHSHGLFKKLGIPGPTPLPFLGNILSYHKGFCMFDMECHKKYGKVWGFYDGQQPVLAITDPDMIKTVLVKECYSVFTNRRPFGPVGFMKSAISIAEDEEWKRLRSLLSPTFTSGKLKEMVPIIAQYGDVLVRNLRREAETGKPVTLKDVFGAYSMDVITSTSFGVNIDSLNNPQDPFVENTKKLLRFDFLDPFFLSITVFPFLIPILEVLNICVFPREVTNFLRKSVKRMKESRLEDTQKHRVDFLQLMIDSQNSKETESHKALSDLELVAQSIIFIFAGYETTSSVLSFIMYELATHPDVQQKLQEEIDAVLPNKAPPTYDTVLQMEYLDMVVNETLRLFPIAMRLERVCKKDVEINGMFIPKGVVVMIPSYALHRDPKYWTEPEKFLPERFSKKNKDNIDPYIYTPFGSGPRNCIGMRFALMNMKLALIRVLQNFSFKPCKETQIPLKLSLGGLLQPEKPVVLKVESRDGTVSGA
compound,measurement,setting,value
CCC(=O)N1CCN(c2ccc(-n3c(=O)ccc4cnc5ccc(-c6cnc7ccccc7c6)cc5c43)cc2C(F)(F)F)CC1,Potency,[1],0.0264 µM (active)
same,Z-AUC,[2],-1.59 (inactive)
same,Z-AUC,[2]; [16],-1.67
same,Z-AUC,[2]; measured here: PEO4 Z-AUC,-1.97
same,Potency,"[3]; TFE3-RCC UOK109 viability, active = Z-AUC below -0.8 in all three lines",20.9 nM (active)
same,z-score,[3]; [17],-1.38
same,z-score,[3]; [18],-1.23
same,z-score,[3]; [19],-1.82
O=C1C(c2c(O)[nH]c3ccccc23)=Nc2ccccc21,Potency,[1],inactive
same,Potency,[4],inactive
same,Potency,[5],inactive
same,Z-AUC,[2],0.207 (inactive)
same,Z-AUC,[2]; [16],0.824
same,Z-AUC,[2]; measured here: PEO4 Z-AUC,0.396
Cn1cnc(-c2cc3nccc(Oc4ccc(NC(=S)NC(=O)Cc5ccccc5)cc4F)c3s2)c1,Potency,[4],20.9 µM (active)
Cc1ccc(S(=O)(=O)Nc2nc3ccccc3nc2Nc2ccc3nsnc3c2)cc1,Potency,[4],11.5 µM (active)
same,Z-AUC,[2],-0.8 (inactive)
same,Z-AUC,[2]; [16],-0.564
same,Z-AUC,[2]; measured here: PEO4 Z-AUC,-0.705
CNC(=O)c1c(-c2ccc(F)cc2)oc2cc(N(CCO)S(C)(=O)=O)c(C3CC3)cc12,Z-AUC,[2],0.51 (inactive)
same,Z-AUC,[2]; [16],0.436
same,Z-AUC,[2]; measured here: PEO4 Z-AUC,0.532
C=C[C@@H]1CN2CCC1C[C@@H]2C(O)c1ccnc2ccc(OC)cc12 (stereo partly specified),Potency,[1],inactive
same,Potency,[4],inactive
same,Potency,[5],inactive
COc1nccc(-c2c(-c3ccc(F)cc3)ncn2C2CCNCC2)n1,Potency,[1],inactive
same,Potency,[5],0.469 µM (active)
same,Z-AUC,[2],1.19 (inactive)
same,Z-AUC,[2]; [16],0.981
same,Z-AUC,[2]; measured here: PEO4 Z-AUC,0.889
COc1cc([C@H]2Oc3cc([C@H]4Oc5cc(O)cc(O)c5C(=O)[C@H]4O)ccc3O[C@H]2CO)ccc1O,Potency,[4],7.43 µM (active)
same,Potency,[5],10.5 µM (active)
O=c1[nH]c(=O)n([C@H]2C[C@@H](O)[C@@H](CO)O2)cc1I,Potency,[5],inactive
same,z-score,[3]; [17],0.108
same,z-score,[3]; [18],0.166
same,z-score,[3]; [19],0.313
COc1c(C)cnc(Cn2cnc3c(Cl)nc(N)nc32)c1C,Potency,[4],0.0662 µM (active)
same,Z-AUC,[2],-0.301 (inactive)
same,Z-AUC,[2]; [16],-0.874
same,Z-AUC,[2]; measured here: PEO4 Z-AUC,-0.434
Cn1cc(-c2ccc3nnc(Sc4ccc5ncccc5c4)n3n2)cn1,Potency,[1],inactive
same,Potency,[4],inactive
same,Potency,[5],inactive
same,Z-AUC,[2],1.3 (inactive)
same,Z-AUC,[2]; [16],1.65
same,Z-AUC,[2]; measured here: PEO4 Z-AUC,1.9
Cc1nc2c([nH]1)CCN(C(=O)c1ccc(NC(=O)c3ccccc3-c3ccccc3)cc1)c1ccccc1-2,Potency,[1],inactive
same,Potency,[5],inactive
same,Z-AUC,[2],0.604 (inactive)
same,Z-AUC,[2]; [16],0.56
same,Z-AUC,[2]; measured here: PEO4 Z-AUC,0.851
same,z-score,[3]; [17],-0.104
same,z-score,[3]; [18],0.486
same,z-score,[3]; [19],0.369
CN1CC(=O)N2C(Cc3c([nH]c4ccccc34)[C@H]2c2ccc3c(c2)OCO3)C1=O (stereo partly specified),Potency,[1],inactive
same,Potency,[4],inactive
same,Potency,[5],inactive
same,"activity, negative = inhibition",[6]; parasite line A,3.25% (inactive)
same,"activity, negative = inhibition",[6]; parasite line B,5.31% (inactive)
same,Potency,[7],inactive
C[C@@]1(C(=O)Nc2ccc(F)nc2)CCCN1c1nc(Nc2cc(C3CC3)[nH]n2)c2cccn2n1,Potency,[1],7.43 µM (active)
same,Potency,[4],0.0296 µM (active)
same,Potency,[5],0.0372 µM (active)
same,Z-AUC,[2],0.31 (inactive)
same,Z-AUC,[2]; [16],0.238
same,Z-AUC,[2]; measured here: PEO4 Z-AUC,-0.135
CON(C)C(=O)N1N=C(c2cc(F)ccc2F)S[C@]1(CCCN)c1ccccc1,Potency,[4],inactive
CNC(=O)c1cc(Oc2ccc(NC(=O)Nc3ccc(Cl)c(C(F)(F)F)c3)c(F)c2)ccn1,Potency,[1],18.7 µM (active)
same,Z-AUC,[2],0.96 (inactive)
same,Z-AUC,[2]; [16],0.462
same,Z-AUC,[2]; measured here: PEO4 Z-AUC,0.496
C[C@H]1COC2=C1C(=O)C(=O)c1c2ccc2c1CCCC2(C)C,Potency,[5],inactive
same,Z-AUC,[2],1.69 (inactive)
same,Z-AUC,[2]; [16],1.64
same,Z-AUC,[2]; measured here: PEO4 Z-AUC,1.41
same,z-score,[3]; [17],-0.0604
same,z-score,[3]; [18],-0.0946
same,z-score,[3]; [19],-0.271
Cc1cc2nc3c(=O)[nH]c(=O)nc-3n(CC(O)C(O)C(O)CO)c2cc1C (stereo unspecified),Potency,[1],inactive
same,Potency,[4],inactive
same,Potency,[5],5.9 µM (active)
same,outcome,[8],inactive
same,Potency,[9],inactive
same,outcome,[10],inactive
same,max response,[11],1.01% (inactive)
same,Potency,[12],28.2 µM (active)
same,Potency,[13],inactive
same,outcome,[14],inactive
same,outcome,[15],inactive
same,Z-AUC,[2],-0.035 (inactive)
same,Z-AUC,[2]; [16],0.9
same,Z-AUC,[2]; measured here: PEO4 Z-AUC,1
same,z-score,[3]; [17],1.42
same,z-score,[3]; [18],0.421
same,z-score,[3]; [19],0.538
same,"activity, negative = inhibition",[6]; parasite line A,-17.3% (inactive)
same,"activity, negative = inhibition",[6]; parasite line B,-10.6% (inactive)
same,Potency,[7],inactive
COc1cc([C@@H]2c3cc4c(cc3[C@@H](O[C@@H]3O[C@@H]5CO[C@@H](C)O[C@@H]5[C@H](O)[C@@H]3O)[C@H]3COC(=O)[C@H]23)OCO4)cc(OC)c1O,Z-AUC,[2],-0.699 (inactive)
same,Z-AUC,[2]; [16],-1.32
same,Z-AUC,[2]; measured here: PEO4 Z-AUC,-0.275
O=C(Nc1ccc(OC(F)(F)F)cc1)c1sccc1NCc1ccnc2ccccc12,Potency,[1],18.7 µM (active)
same,Potency,[4],7.43 µM (active)
same,Z-AUC,[2],0.246 (inactive)
same,Z-AUC,[2]; [16],-0.378
same,Z-AUC,[2]; measured here: PEO4 Z-AUC,-0.233
Cn1c(=O)c(Oc2ccc(F)cc2F)cc2cnc(NC3CCOCC3)nc21,Potency,[1],inactive
same,Potency,[5],inactive
same,Z-AUC,[2],1.26 (inactive)
same,Z-AUC,[2]; [16],1.1
same,Z-AUC,[2]; measured here: PEO4 Z-AUC,1.01

# From PubChem BioAssay (NCATS)
